This is an account of results in PubChem BioAssay (EPA / NIEHS).

Several values for one entry are separate records, joined by “and”; a condition that tells them apart may be missing. Identical values can stand only once. Results filed as inconclusive are left out. Where a structure was tested more than once in an assay, its records may differ in their call. Activity calls are given as the source filed them. How the source made its calls, unless noted: active means hit-call score of the fitted dose curve at least 0.9, where 1 is the maximum; inconclusive means response in the unintended direction; inactive means score below 0.9.

The target of assay [1] is Cellular tumor antigen p53 (Homo sapiens) (UniProt P04637). Description: TOX21_p53_BLA_p2_ratio: Tox21 HCT-116 p53 Agonism Beta-lactamase Assay, Ratio, Phase 2 (AID 2283592). The procedure, abridged: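 HCT-116 cells with p53-responsive beta-lactamase reporter, 4000 cells/well, preincubated 5 h, then compound in DMSO (217-fold dilution) for 16 h at 37C. CCF4-AM substrate 2 h at room temperature; 460/530 nm emission ratio fitted upward versus DMSO.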

The nature of assay [2]: TOX21_p53_BLA_p3_viability: Viability Assessment in the Tox21 HCT-116 p53 Agonism Beta-lactamase Assay, Phase 3 (AID 2283593).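 Further: cells exposed to compound for 16 h before reading.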 In a few lines: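 Cellular ATP was quantified by CellTiter-Glo luminescence, read after 30 min at room temperature. Beforehand, HCT116 cells (4000/well) received compound 5 h post-seeding, 217-fold diluted from DMSO, then incubated 16 h at 37C.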

The target in assay [3] is Cellular tumor antigen p53 (Homo sapiens) (UniProt P04637). As to the kind of experiment: TOX21_p53_BLA_p3_ratio: Tox21 HCT-116 p53 Agonism Beta-lactamase Assay, Ratio, Phase 3 (AID 2283596). In a few lines:
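HCT116 p53-bla cells (4000/well) given compound in DMSO (217-fold dilution) after 5 h, incubated 16 h at 37C. CCF4-AM substrate 2 h at room temperature; 460/530 nm emission ratio, gain fitted against DMSO.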

Assay [4] can be described thus: TOX21_p53_BLA_p4_viability: Viability Assessment in the Tox21 HCT-116 p53 Agonism Beta-lactamase Assay, Phase 4 (AID 2283597).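 Further: hits lower the luminescence signal meaning cytotoxicity.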 In a few lines:
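HCT-116 p53-bla cells, 4000/well, dosed after 5 h attachment and incubated 16 h at 37 °C, 5% CO2. Viability from CellTiter-Glo ATP luminescence after 30 min at room temperature, taken after the beta-lactamase read; loss of signal indicates cytotoxicity.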

The target of assay [5] is Cellular tumor antigen p53 (Homo sapiens) (UniProt P04637). Description: TOX21_p53_BLA_p5_ratio: Tox21 HCT-116 p53 Agonism Beta-lactamase Assay, Ratio, Phase 5 (AID 2283599). In a few lines:
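Beta-lactamase reporter ratio (blue 460 nm over green 530 nm, 405 nm excitation) after 2 h CCF4-AM loading, in HCT-116 cells exposed 16 h at 37 C to compounds pinned at 217-fold dilution. Increases relative to DMSO baseline scored.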

The nature of assay [6]: TOX21_p53_BLA_p5_viability: Viability Assessment in the Tox21 HCT-116 p53 Agonism Beta-lactamase Assay, Phase 5 (AID 2283600). The procedure, abridged: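 HCT-116 p53 beta-lactamase reporter cells, 4000/well, were exposed to compound (pin transfer, 217-fold dilution) for 16 hours at 37C. Cellular ATP was read by CellTiter-Glo luminescence after 30 min at room temperature.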

The target in assay [7] is Cellular tumor antigen p53 (Homo sapiens) (UniProt P04637). As to the kind of experiment: TOX21_p53_BLA_p4_ratio: Tox21 HCT-116 p53 Agonism Beta-lactamase Assay, Ratio, Phase 4 (AID 2283601). The procedure, abridged: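 Signal is the blue/green (460nm/530nm) ratio of cleaved versus uncleaved CCF4-AM substrate, read after 2 h substrate loading. Cells were HCT116 carrying the p53-responsive beta-lactamase reporter, dosed 16 h at 37C, 5% CO2; CellTiter-Glo measured in parallel.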

A short description of assay [8]: TOX21_p53_BLA_p2_viability: Viability Assessment in the Tox21 HCT-116 p53 Agonism Beta-lactamase Assay, Phase 2 (AID 2283591).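 Further: compound exposure lasted 16 h at 37 °C; actives lower the ATP signal meaning cytotoxicity.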 In a few lines: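 Cytotoxicity readout: CellTiter-Glo ATP luminescence, 30 min at room temperature, after the beta-lactamase read. Cells were HCT116 exposed 16 h at 37C to compounds pin-transferred at 217-fold dilution from DMSO stocks.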

Assay [9] can be described thus: UKN5_HCS_SBAD2_cell_viability: Viability Assessment in the University of Konstanz (UKN) Leist Lab Neurite Outgrowth Assay in human iPSC-derived immature Dorsal Root Ganglia Neurons (UKN5) (AID 2284056; active means hit-call score of the fitted dose curve at least 0.9, where 1 is the maximum; inactive means score below 0.9). The procedure, abridged: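 iPSC-derived immature peripheral neurons (SBAD2) seeded on Matrigel with CHIR99021, SU5402 and DAPT, dosed 1 h later for 24 h. Viability from Hoechst H-33342 and calcein-AM live staining, high-content imaging; bidirectional fit versus DMSO.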

Assay [10] is described as follows: UKN5_HCS_SBAD2_neurite_outgrowth: University of Konstanz (UKN) Leist Lab Neurite Outgrowth Assay in human iPSC-derived immature Dorsal Root Ganglia Neurons (UKN5) (AID 2284070; active means hit-call score of the fitted dose curve at least 0.9, where 1 is the maximum; inactive means score below 0.9). The note with it: actives raise or lower the signal. The procedure, abridged: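 SBAD2 iPSC-derived immature peripheral neurons on Matrigel, 100.000 cells/cm2, medium with CHIR99021 (1.5 uM), SU5402 (5 uM), DAPT (5 uM); compound added 1 h post-seeding for 24 h. Calcein-AM neurite area by high-content imaging; Hoechst H-33342 viability; bidirectional fit vs DMSO.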

A short description of assay [11]: UKN4_HCS_LUHMES_neurite_outgrowth: University of Konstanz (UKN) Leist Lab Neurite Outgrowth Assay in human LUHMES cells (UKN4) (AID 2284206; active means hit-call score of the fitted dose curve at least 0.9, where 1 is the maximum; inactive means score below 0.9). The note with it: actives raise or lower the signal. In a few lines: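 Human LUHMES neuronal precursors, differentiated 2 days then replated without cAMP and GDNF, exposed to compounds for 24 h. Neurite area imaged by high-content microscopy after calcein-AM live staining; Hoechst H-33342 for viability; bidirectional fit versus DMSO.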

Assay [12] in a line: UKN4_HCS_LUHMES_cell_viability: Viability Assessment in the University of Konstanz (UKN) Leist Lab Neurite Outgrowth Assay in human LUHMES cells (UKN4) (AID 2284232; active means hit-call score of the fitted dose curve at least 0.9, where 1 is the maximum; inactive means score below 0.9). In a few lines: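 LUHMES precursors differentiated 2 days, replated at 30000 cells/well without cAMP/GDNF, then compound-treated 24 h. Viability from Hoechst H-33342 and calcein-AM live staining (30 min) by high-content fluorescence imaging; bidirectional fit versus DMSO.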

Assay [13] in a line: UKN2_HCS_IMR90_cell_viability: Viability Assessment in the University of Konstanz (UKN) Leist Lab Neural Crest Cell Migration Assay in human induced IMR90 Pluripotent Stem Cells (UKN2) (AID 2284233; active means hit-call score of the fitted dose curve at least 0.9, where 1 is the maximum; inactive means score below 0.9;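 further: viability of neural crest cells differentiated from IMR90 iPSC measured by calcein-AM fluorescence imaging; cells exposed to compound for 24 h after a 24 h migration phase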). In a few lines:
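Human IMR90-derived neural crest cells were allowed to migrate for 24 h into a cell-free zone, then exposed to test chemicals for 24 h. Calcein-AM and Hoechst staining with high-content imaging gave viability, analysed against DMSO baseline.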

Chain of Cellular tumor antigen p53 (Homo sapiens) (P04637 whole entry, looked up): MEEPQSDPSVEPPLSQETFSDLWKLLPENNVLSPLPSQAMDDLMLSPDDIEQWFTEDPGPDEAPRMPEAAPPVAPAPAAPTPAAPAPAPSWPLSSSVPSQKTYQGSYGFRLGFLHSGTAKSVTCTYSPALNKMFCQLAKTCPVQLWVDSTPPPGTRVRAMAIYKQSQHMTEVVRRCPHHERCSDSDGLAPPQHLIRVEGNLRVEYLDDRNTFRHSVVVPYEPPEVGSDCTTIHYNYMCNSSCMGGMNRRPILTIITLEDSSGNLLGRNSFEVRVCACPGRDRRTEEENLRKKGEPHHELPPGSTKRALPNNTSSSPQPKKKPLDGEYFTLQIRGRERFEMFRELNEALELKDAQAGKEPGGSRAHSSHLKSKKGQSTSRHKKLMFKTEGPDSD

As to `O=C(O)c1ccccn1`, the outcome in assay [1], in [2], in assay [3], in assay [4], in assay [5] and in assay [6] was inactive. In addition, the result in assay [7] was inactive.

Regarding `O=C(Cl)c1ccccc1`, the result in assay [1], in assay [2], in assay [3], in assay [4], in assay [5] and in [6] was inactive. The result in assay [7] was inactive.

Consider `CCCCCCC(=O)CCCCCC/C=C/C[C@@H](O)[C@H](O)[C@@](N)(CO)C(=O)O`, for which the result in [1], in assay [2], in assay [3], in [4], in assay [5] and in assay [6] was inactive. Moreover, the outcome in assay [7] was inactive.

On to `ClC(Cl)=C(Cl)Cl`, for which the outcome in [8], in assay [4], in assay [5], in assay [6] and in [7] was inactive.

As for `CCCSC(=O)Cl`, the molecule was called inactive in assay [8], in assay [6] and in [7].

Consider `CC(C)Br`, for which the result in assay [1] and in assay [2] was inactive.

Consider `CCN(C(C)=O)c1cccc(-c2ccnc3c(C#N)cnn23)c1`, for which the call in [8], in [5], in [6] and in assay [7] was inactive.

As for `CN1CC[C@]23c4c5ccc(O)c4O[C@H]2[C@@H](O)C=C[C@H]3[C@H]1C5`, the molecule was called inactive in [8], in [6], in [9], in assay [10], in assay [11] and in assay [12]. The call in [13] was inactive.

`C[C@]12CC[C@H]3[C@@H](CC=C4C[C@@H](O)CC[C@@]43C)[C@@H]1CC[C@@H]2O`: the result in assay [1], in [3], in assay [4], in assay [5] and in assay [6] was inactive. In assay [2], the AC50 (commonly the concentration at which the activity in the assay is half-maximal) is 43.5 µM (active).

Consider `C=CCCC#N`, for which the result in assay [1], in [2], in [3] and in assay [4] was inactive.

Consider `CCOP(=S)(OCC)SC(CCl)N1C(=O)c2ccccc2C1=O` (stereo not given), for which the result in assay [1], in assay [2], in assay [3], in [4], in [5] and in assay [6] was inactive. Also, the result in assay [7] was inactive.

`C=CC(=C)C`: the molecule was called inactive in assay [8] and in [6].

For `ClC1=C(Cl)C2(Cl)C(CBr)CC1(Cl)C2(Cl)Cl` (stereo not given), the outcome in [1], in assay [3], in assay [4], in assay [5], in assay [6] and in [7] was inactive. Further, the AC50 in assay [2] was 63.4 µM (active) and 20.2 µM (active); in assay [6], 36.3 µM (active).

With `CCC1(c2cnc[nH]2)Cc2ccccc2C1`, the outcome in assay [1], in [2], in assay [3], in [4], in assay [5] and in assay [6] was inactive. For the same molecule, the result in assay [7] was inactive.

Regarding `CNC(C)(C)Cc1ccccc1`, the result in [8], in [5], in [6] and in [7] was inactive.
